# Reference: article PMC7862700, “An all-to-all approach to the identification of sequence-specific readers for epigenetic DNA modifications on cytosine”
# Assays:
# Assay in all cases: DAPPL (digital affinity profiling via proximity ligation, sequencing); 10 mM Tris-HCl pH 7.5, 50 mM NaCl, 1 mM DTT, 4% glycerol, room temperature, 30 min; GST-TFs on glutathione beads, 16-mer random dsDNA library, 0.1% formaldehyde crosslink after washing; high values mean tight binding
# FLI1 = biological target: T1, FLI1 (Homo sapiens, UniProt Q01543 1-452); details: protein: recombinant; tags: N-terminal GST; dsDNA, one strand shown
# T1 sequence: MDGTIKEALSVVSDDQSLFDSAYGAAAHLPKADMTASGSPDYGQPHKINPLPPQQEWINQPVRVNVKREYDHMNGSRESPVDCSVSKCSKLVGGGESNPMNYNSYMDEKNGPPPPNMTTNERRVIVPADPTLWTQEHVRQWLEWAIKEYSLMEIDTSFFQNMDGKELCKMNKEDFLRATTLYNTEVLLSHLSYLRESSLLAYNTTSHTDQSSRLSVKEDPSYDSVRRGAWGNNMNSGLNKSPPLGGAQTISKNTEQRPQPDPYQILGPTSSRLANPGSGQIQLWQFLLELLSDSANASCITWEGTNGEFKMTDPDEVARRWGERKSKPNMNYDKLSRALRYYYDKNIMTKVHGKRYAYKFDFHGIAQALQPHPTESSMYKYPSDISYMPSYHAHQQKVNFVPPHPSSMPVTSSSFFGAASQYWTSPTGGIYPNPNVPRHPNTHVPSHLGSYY
# How it was run: (§1)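 Binding signal is defined as a hexamer's read frequency for one factor over its frequency for the tag-only sample. To obtain reads, GST-fused human transcription factors were expressed in yeast, captured on glutathione beads, barcoded with DNA and pooled with that sample. Pools met 200 nmole of a 16-mer random double-stranded DNA library in Tris/NaCl/DTT/glycerol buffer for 30 min at room temperature before washing, 0.1% formaldehyde crosslinking, proximity ligation (BsaI/T4 ligase, 1 h, 37 °C), PCR and Illumina NextSeq500 sequencing.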
# ELK1 = biological target: T2, ELK1 (Homo sapiens, UniProt P19419 1-428); details: protein: recombinant; tags: N-terminal GST; dsDNA, one strand shown
# T2 sequence: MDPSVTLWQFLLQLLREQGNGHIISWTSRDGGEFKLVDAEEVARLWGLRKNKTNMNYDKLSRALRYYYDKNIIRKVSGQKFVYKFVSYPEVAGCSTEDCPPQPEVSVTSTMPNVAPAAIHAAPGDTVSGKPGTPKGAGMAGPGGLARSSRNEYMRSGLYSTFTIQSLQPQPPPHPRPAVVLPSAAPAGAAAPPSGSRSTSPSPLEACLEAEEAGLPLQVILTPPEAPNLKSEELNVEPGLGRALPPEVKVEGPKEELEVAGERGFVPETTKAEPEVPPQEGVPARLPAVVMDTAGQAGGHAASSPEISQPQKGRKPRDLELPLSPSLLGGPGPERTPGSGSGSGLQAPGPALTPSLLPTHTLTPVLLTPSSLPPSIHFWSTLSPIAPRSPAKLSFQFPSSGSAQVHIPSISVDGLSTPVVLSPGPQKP
# How it was run: as §1
# GABPA = biological target: T3, GABPA (Homo sapiens, UniProt Q06546 1-454); details: protein: recombinant; tags: N-terminal GST; dsDNA, one strand shown
# T3 sequence: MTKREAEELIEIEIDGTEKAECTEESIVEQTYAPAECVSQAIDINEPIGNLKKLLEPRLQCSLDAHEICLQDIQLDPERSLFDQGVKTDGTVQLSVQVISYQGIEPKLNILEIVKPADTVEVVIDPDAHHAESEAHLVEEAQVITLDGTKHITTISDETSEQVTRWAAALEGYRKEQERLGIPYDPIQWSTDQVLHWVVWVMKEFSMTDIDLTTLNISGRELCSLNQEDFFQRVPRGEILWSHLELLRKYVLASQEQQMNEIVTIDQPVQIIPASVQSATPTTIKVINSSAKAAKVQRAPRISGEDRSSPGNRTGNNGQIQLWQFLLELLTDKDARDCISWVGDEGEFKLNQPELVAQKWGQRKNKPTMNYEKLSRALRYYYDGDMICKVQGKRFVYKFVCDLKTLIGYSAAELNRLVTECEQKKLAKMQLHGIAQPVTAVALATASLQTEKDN
# How it was run: as §1
# ERG = biological target: T4, ERG (Homo sapiens, UniProt P11308 1-479); details: protein: recombinant; tags: N-terminal GST; dsDNA, one strand shown
# T4 sequence: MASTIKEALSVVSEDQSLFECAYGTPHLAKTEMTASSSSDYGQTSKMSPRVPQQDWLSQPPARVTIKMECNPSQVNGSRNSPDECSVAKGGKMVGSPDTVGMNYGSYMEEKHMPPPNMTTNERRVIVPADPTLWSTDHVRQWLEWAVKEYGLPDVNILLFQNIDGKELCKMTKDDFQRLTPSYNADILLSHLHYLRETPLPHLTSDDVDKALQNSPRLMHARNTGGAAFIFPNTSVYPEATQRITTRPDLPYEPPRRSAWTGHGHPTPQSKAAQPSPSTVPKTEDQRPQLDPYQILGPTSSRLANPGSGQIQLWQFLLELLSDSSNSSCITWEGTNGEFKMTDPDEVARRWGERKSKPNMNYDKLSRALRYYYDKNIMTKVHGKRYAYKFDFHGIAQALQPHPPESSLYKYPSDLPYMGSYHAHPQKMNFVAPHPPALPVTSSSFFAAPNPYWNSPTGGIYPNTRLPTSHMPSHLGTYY
# How it was run: as §1
# ELF1 = ELF1 (Homo sapiens, UniProt P32519 1-619); details: protein: recombinant; tags: N-terminal GST; dsDNA, one strand shown
# How it was run: as §1
# EHF = biological target: T5, EHF (Homo sapiens, UniProt Q9NZC4 1-300); details: protein: recombinant; tags: N-terminal GST; dsDNA, one strand shown
# T5 sequence: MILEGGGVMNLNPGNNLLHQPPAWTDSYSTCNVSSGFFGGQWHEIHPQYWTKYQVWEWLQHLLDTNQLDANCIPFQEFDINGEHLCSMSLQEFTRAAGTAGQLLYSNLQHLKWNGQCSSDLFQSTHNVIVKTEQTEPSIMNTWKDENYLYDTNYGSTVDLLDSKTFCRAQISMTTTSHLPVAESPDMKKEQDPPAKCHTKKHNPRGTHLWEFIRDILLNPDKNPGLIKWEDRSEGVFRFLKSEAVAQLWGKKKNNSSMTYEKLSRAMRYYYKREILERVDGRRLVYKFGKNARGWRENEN
# How it was run: as §1
# SPI1 = SPI1 (Homo sapiens, UniProt P17947 1-270); details: protein: recombinant; tags: N-terminal GST; dsDNA, one strand shown
# How it was run: as §1
# SPIB = SPIB (Homo sapiens, UniProt Q01892 1-262); details: protein: recombinant; tags: N-terminal GST; dsDNA, one strand shown
# How it was run: as §1
# ELK3 = biological target: T6, ELK3 (Homo sapiens, UniProt P41970 1-407); details: protein: recombinant; tags: N-terminal GST; dsDNA, one strand shown
# T6 sequence: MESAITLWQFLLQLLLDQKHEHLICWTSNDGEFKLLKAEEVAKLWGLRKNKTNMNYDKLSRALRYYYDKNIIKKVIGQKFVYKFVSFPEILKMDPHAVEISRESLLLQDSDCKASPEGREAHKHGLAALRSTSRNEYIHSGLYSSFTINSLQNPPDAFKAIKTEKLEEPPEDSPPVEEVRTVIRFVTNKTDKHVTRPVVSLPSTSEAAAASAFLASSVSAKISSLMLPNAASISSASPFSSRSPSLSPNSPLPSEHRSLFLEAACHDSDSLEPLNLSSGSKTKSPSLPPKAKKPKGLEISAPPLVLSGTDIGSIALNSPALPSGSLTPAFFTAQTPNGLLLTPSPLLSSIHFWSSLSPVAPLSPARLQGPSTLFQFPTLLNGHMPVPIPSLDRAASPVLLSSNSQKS
# How it was run: as §1
# FEV = biological target: T7, FEV (Homo sapiens, UniProt Q99581 1-238); details: protein: recombinant; tags: N-terminal GST; dsDNA, one strand shown
# T7 sequence: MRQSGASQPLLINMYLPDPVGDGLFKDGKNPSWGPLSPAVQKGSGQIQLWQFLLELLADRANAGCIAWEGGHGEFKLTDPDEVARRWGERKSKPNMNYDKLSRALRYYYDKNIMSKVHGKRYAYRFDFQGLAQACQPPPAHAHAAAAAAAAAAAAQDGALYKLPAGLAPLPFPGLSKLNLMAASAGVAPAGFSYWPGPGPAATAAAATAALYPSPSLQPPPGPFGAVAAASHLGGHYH
# How it was run: as §1
# ETV5 = ETV5 (Homo sapiens, UniProt P41161 1-510); details: protein: recombinant; tags: N-terminal GST; dsDNA, one strand shown
# How it was run: as §1
# HSF1 = HSF1 (Homo sapiens, UniProt Q00613 1-529); details: protein: recombinant; tags: N-terminal GST; chain copies: 3; dsDNA, one strand shown
# How it was run: as §1
# SPIC = biological target: T8, SPIC (Homo sapiens, UniProt Q8N5J4 1-248); details: protein: recombinant; tags: N-terminal GST; dsDNA, one strand shown
# T8 sequence: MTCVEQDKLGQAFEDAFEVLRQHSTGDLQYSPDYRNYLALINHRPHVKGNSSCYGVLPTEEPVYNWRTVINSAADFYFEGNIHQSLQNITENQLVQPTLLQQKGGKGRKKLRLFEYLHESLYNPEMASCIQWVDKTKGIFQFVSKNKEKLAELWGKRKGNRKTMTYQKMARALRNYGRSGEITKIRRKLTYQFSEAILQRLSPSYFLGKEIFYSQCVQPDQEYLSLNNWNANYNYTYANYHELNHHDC
# How it was run: as §1
# ELF4 = ELF4 (Homo sapiens, UniProt Q99607 1-663); details: protein: recombinant; tags: N-terminal GST; dsDNA, one strand shown
# How it was run: as §1
# ELK4 = biological target: T9, ELK4 (Homo sapiens, UniProt P28324-2 1-405); details: protein: recombinant; tags: N-terminal GST; dsDNA, one strand shown
# T9 sequence: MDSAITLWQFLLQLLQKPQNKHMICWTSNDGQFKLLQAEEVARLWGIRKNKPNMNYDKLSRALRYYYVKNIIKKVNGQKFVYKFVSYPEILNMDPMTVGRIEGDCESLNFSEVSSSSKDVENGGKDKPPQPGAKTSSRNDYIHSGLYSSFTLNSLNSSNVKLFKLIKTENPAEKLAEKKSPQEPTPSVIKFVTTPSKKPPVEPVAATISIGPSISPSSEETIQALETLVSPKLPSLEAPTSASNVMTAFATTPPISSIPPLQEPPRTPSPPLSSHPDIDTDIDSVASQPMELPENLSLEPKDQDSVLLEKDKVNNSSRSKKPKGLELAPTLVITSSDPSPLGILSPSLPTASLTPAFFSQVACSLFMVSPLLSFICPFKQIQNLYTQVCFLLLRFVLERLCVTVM
# How it was run: as §1
# ETV2 = biological target: T10, ETV2 (Homo sapiens, UniProt O00321 1-342); details: protein: recombinant; tags: N-terminal GST; dsDNA, one strand shown
# T10 sequence: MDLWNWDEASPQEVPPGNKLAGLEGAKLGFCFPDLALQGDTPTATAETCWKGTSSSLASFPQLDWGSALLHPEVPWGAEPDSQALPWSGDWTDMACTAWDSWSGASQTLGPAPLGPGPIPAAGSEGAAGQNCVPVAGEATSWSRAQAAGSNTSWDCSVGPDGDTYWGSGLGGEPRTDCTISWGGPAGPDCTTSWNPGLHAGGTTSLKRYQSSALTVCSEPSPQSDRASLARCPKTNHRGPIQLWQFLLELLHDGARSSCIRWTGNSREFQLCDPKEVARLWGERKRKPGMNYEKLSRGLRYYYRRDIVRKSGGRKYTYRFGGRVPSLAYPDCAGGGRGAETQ
# How it was run: as §1
# ELF3 = biological target: T11, ELF3 (Homo sapiens, UniProt P78545 1-371); details: protein: recombinant; tags: N-terminal GST; dsDNA, one strand shown
# T11 sequence: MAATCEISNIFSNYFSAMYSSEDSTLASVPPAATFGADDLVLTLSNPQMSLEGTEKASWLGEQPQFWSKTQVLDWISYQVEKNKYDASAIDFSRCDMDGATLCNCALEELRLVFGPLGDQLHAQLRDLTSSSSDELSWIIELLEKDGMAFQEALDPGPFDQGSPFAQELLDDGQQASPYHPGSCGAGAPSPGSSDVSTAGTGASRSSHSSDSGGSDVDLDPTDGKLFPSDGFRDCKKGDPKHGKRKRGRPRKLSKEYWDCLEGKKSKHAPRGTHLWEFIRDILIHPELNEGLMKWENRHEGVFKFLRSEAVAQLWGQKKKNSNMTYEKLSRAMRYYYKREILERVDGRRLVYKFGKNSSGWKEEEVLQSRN
# How it was run: as §1
# CRX = CRX (Homo sapiens, UniProt O43186 1-299); details: protein: recombinant; tags: N-terminal GST; dsDNA, one strand shown
# How it was run: as §1
# ETV1 = ETV1 (Homo sapiens, UniProt P50549 1-477); details: protein: recombinant; tags: N-terminal GST; dsDNA, one strand shown
# How it was run: as §1
# ELF1, sequence (P32519 whole entry): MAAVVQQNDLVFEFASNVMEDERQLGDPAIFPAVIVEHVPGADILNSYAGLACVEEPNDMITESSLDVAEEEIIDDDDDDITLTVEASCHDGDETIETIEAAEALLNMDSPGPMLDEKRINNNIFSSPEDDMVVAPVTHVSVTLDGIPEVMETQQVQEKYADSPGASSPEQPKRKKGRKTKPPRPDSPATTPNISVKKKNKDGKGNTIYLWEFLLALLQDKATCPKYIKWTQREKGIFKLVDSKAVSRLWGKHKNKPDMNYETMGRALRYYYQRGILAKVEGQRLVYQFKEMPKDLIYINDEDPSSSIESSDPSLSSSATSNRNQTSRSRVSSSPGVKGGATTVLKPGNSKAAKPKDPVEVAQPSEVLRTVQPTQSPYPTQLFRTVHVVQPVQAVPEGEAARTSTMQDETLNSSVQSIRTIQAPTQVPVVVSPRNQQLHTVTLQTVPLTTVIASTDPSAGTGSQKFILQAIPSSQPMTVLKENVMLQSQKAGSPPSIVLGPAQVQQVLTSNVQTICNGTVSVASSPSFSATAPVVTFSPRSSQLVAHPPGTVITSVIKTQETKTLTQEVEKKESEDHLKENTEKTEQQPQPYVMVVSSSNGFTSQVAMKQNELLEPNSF
# ETV1, sequence (P50549 whole entry): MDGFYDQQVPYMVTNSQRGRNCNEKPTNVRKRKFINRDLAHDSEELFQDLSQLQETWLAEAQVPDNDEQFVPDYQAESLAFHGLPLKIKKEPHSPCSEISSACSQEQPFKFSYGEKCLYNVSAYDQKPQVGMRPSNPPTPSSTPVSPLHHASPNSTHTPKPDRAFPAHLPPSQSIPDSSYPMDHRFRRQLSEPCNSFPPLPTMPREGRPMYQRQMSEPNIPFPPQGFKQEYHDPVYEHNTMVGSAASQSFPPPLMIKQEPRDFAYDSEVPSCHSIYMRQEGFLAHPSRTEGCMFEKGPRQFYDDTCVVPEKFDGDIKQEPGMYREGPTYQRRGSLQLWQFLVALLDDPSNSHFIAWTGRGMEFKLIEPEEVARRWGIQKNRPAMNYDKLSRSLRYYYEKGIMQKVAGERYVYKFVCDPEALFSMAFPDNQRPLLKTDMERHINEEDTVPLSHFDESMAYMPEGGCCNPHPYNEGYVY
# HSF1, sequence (Q00613 whole entry): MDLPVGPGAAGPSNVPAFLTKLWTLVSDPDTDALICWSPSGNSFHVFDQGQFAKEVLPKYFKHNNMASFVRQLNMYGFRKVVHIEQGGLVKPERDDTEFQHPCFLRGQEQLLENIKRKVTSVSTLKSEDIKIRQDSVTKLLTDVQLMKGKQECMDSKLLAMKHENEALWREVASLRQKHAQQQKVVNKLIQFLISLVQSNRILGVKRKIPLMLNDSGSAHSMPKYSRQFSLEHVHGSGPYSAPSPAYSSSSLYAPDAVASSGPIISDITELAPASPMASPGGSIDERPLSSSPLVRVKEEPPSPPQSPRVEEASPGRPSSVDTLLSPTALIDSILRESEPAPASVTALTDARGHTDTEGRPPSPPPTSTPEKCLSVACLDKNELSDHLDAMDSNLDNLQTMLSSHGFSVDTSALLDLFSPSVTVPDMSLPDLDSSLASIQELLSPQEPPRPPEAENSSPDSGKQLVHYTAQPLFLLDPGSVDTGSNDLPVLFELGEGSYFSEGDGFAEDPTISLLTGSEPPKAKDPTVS
# ETV5, sequence (P41161 whole entry): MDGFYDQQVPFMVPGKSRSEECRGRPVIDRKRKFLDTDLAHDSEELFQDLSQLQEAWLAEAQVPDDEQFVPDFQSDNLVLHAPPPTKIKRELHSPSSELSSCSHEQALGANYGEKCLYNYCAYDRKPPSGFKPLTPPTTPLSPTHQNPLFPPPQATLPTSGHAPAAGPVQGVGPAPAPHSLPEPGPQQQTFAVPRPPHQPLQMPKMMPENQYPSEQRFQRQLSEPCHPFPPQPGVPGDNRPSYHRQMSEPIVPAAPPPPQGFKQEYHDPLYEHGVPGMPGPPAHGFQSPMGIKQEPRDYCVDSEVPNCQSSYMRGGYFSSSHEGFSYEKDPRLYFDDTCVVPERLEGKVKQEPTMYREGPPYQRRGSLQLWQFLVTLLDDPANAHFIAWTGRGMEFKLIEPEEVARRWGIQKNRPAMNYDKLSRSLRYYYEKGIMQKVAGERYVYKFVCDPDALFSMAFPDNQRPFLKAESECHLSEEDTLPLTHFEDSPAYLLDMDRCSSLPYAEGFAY
# SPIB, sequence (Q01892 whole entry): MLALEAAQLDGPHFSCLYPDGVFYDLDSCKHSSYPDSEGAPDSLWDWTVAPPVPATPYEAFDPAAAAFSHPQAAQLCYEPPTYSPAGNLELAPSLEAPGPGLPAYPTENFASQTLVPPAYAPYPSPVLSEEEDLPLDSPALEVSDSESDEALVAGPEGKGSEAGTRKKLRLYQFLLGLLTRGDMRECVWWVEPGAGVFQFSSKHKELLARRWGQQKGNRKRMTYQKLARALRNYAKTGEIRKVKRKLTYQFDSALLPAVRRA
# ELF4, sequence (Q99607 whole entry): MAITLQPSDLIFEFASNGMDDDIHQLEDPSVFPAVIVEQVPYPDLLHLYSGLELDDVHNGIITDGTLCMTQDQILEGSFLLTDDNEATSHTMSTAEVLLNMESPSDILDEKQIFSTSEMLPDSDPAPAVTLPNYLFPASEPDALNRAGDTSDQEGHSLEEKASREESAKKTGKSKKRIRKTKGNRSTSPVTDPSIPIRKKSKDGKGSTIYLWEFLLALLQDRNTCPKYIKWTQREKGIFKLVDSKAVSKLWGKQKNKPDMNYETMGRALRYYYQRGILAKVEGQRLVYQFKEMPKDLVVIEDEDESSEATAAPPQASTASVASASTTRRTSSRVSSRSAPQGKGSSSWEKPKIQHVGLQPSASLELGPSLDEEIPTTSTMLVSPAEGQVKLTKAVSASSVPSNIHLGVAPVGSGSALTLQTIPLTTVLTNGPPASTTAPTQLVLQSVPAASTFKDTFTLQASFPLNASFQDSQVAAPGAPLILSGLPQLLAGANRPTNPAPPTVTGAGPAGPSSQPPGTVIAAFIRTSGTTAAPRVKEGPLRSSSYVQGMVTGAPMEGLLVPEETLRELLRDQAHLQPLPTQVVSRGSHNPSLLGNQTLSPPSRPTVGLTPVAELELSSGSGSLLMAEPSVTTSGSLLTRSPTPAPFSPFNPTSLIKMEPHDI
# CRX, sequence (O43186 whole entry): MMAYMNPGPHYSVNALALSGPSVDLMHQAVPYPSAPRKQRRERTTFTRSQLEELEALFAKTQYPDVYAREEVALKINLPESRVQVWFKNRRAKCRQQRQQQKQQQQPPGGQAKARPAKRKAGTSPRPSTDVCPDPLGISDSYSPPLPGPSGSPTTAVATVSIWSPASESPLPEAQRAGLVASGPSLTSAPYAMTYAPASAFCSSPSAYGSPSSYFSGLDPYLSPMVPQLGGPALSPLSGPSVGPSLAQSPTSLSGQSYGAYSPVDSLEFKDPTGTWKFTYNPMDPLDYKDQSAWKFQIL
sequence,measurement,setting,value
ATGATA,binding signal,FLI1,"1.22 fold enrichment (6-mer frequency, TF over GST control)"
same,binding signal,ELK1,"1.23 fold enrichment (6-mer frequency, TF over GST control)"
same,binding signal,GABPA,"1.16 fold enrichment (6-mer frequency, TF over GST control)"
same,binding signal,ERG,"1.26 fold enrichment (6-mer frequency, TF over GST control)"
same,binding signal,ELF1,"1.24 fold enrichment (6-mer frequency, TF over GST control)"
same,binding signal,EHF,"1.32 fold enrichment (6-mer frequency, TF over GST control)"
same,binding signal,SPI1,"1.2 fold enrichment (6-mer frequency, TF over GST control)"
same,binding signal,SPIB,"1.21 fold enrichment (6-mer frequency, TF over GST control)"
same,binding signal,ELK3,"1.34 fold enrichment (6-mer frequency, TF over GST control)"
same,binding signal,FEV,"1.25 fold enrichment (6-mer frequency, TF over GST control)"
same,binding signal,ETV5,"1.17 fold enrichment (6-mer frequency, TF over GST control)"
same,binding signal,HSF1,"1.23 fold enrichment (6-mer frequency, TF over GST control)"
same,binding signal,SPIC,"1.07 fold enrichment (6-mer frequency, TF over GST control)"
same,binding signal,ELF4,"1.26 fold enrichment (6-mer frequency, TF over GST control)"
same,binding signal,ELK4,"1.27 fold enrichment (6-mer frequency, TF over GST control)"
same,binding signal,ETV2,"1.2 fold enrichment (6-mer frequency, TF over GST control)"
same,binding signal,ELF3,"1.21 fold enrichment (6-mer frequency, TF over GST control)"
same,binding signal,CRX,"1.39 fold enrichment (6-mer frequency, TF over GST control)"
same,binding signal,ETV1,"1.17 fold enrichment (6-mer frequency, TF over GST control)"
